Source: the supplement of paper PMC6555819

Legend:
Assay in all cases: PBM binding z-score (relative to random genomic background probes); higher = stronger binding; sequences stand for … in GC…GCGATTGACAGCGTAGAATGAAGG
[1] = tested on: PPARg:RXRa DBDmut IVT, anti-RXR (DBD mutation: RXRa K156A/R161A, NR concentration 270 nM, RXRa partner concentration 90 nM)
Method in brief: (§1)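 The probes on custom Agilent 4×180K protein-binding microarrays were double-stranded, with 34-nt variable regions bearing direct-repeat seeds, single-nucleotide variants, half-site ablations and random human genomic background sequences. Incubation lasted 1 h with ligand-free nuclear receptor dimers in PBS pH 7.4, 2% milk, 0.02% Triton X-100, 1 mM DTT, 0.2 mg/mL BSA and 0.4 mg/ml salmon testes DNA. Antibodies against each partner (one per run) detected bound dimers, and fluorescence scans were regression-normalized. Binding z-scores take the random background probes as reference.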

[2] = tested on: PPARg:RXRa IVT, anti-PPARg (NR concentration 270 nM, RXRa partner concentration 90 nM)
Method in brief: as §1

[3] = tested on: PPARg DBDmut:RXRa IVT, anti-PPARg (DBD mutation: PPARg1 K132A/R137A, NR concentration 270 nM, RXRa partner concentration 90 nM)
Method in brief: as §1

[4] = tested on: PPARg DBDmut IVT, anti-PPARg (DBD mutation: PPARg1 K132A/R137A, NR concentration 270 nM)
Method in brief: as §1

[5] = tested on: PPARg homodimer (NR concentration 180 nM)
Method in brief: as §1

[6] = tested on: PXR:RXRa (NR concentration 270 nM, RXRa partner concentration 90 nM)
Method in brief: as §1

[7] = tested on: PXR homodimer (NR concentration 270 nM)
Method in brief: as §1

[8] = tested on: RARa:RXR (NR concentration 270 nM, RXRa partner concentration 90 nM)
Method in brief: as §1

[9] = tested on: RARa homodimer (NR concentration 270 nM)
Method in brief: as §1

[10] = tested on: RARb:RXRa (NR concentration 270 nM, RXRa partner concentration 90 nM)
Method in brief: as §1

[11] = tested on: RARb homodimer (NR concentration 270 nM)
Method in brief: as §1

[12] = tested on: RARg:RXRa (NR concentration 270 nM, RXRa partner concentration 90 nM)
Method in brief: as §1

[13] = tested on: RARg homodimer (NR concentration 270 nM)
Method in brief: as §1

[14] = tested on: RXRa DBDmut IVT, anti-RXR (DBD mutation: RXRa K156A/R161A, NR concentration 90 nM)
Method in brief: as §1

[15] = tested on: RXRa homodimer (NR concentration 180 nM)
Method in brief: as §1

[16] = tested on: THRa:RXRa (NR concentration 90 nM, RXRa partner concentration 90 nM)
Method in brief: as §1

[17] = tested on: THRa homodimer (NR concentration 90 nM)
Method in brief: as §1

[18] = tested on: VDR homodimer (NR concentration 270 nM)
Method in brief: as §1

| Sequence | PBM binding z-score [1] | PBM binding z-score [2] | PBM binding z-score [3] | PBM binding z-score [4] | PBM binding z-score [5] | PBM binding z-score [6] | PBM binding z-score [7] | PBM binding z-score [8] | PBM binding z-score [9] | PBM binding z-score [10] | PBM binding z-score [11] | PBM binding z-score [12] | PBM binding z-score [13] | PBM binding z-score [14] | PBM binding z-score [15] | PBM binding z-score [16] | PBM binding z-score [17] | PBM binding z-score [18] |
| --- | --- | --- | --- | --- | --- | --- | --- | --- | --- | --- | --- | --- | --- | --- | --- | --- | --- | --- |
| CCTGCTCGGTCAATGGTCAGCTAAAGCAGCTCGC | 0.753 | 0.0131 | -1.19 | -1.21 | -0.242 | -0.189 | -0.933 | 0.252 | -0.686 | 2.28 | 1.62 | 1.65 | 2.47 | 0.331 | 0.053 | -0.136 | -0.403 | -0.799 |
| ATATGTAGGTTCCATCCGGGTCATTCAGGCTATG | 4.13 | 4.29 | 1.99 | 1.93 | 2.32 | 3.14 | 2.22 | 2.86 | 0.215 | 1.43 | 2.11 | 1.65 | 1.19 | 0.91 | 2.18 | 3.44 | 2.32 | 2.91 |
| CCTACTGGGCCAAGCTCATTGATCAGTCAAAGCA | 4.44 | 2.91 | -0.901 | -1.44 | -0.727 | -0.626 | -0.809 | -0.399 | -1.2 | -0.112 | -0.235 | -0.314 | -0.109 | -0.384 | -0.732 | -0.704 | -0.701 | -0.851 |
| AGTCAAAGTTCACTAGGTTACGTAAGATTCAGCT | 3.75 | 5.6 | 1.8 | 1.2 | 1.99 | 4.58 | 4.84 | 4.08 | 2.05 | 4.93 | 4.27 | 5.33 | 6.12 | 4.29 | 4.53 | 2.55 | 0.508 | 3.98 |
| CTCGAAAGGTCGTGGTCAGGTGAGTATACCAAAC | 0.883 | 2.33 | -0.0163 | 0.484 | 2.21 | 3.61 | 0.127 | 4.47 | 0.777 | 4.04 | 3.25 | 5.58 | 4.34 | 1.88 | 5.4 | 4.01 | 0.825 | 1.13 |
| TCTAGTTGGTCAAAGGTCTCACACTCGAAATGCG | 3.11 | 3.77 | 1.08 | 1.78 | 2.48 | 1.34 | 0.942 | 1.89 | 1.17 | 1.88 | 1.83 | 1.78 | 1.17 | 1.14 | 1.98 | 0.831 | 0.738 | 0.545 |
| TTACCAAGGTAAAAGGTCGTTGATGCACGCCTTG | 0.76 | 3.59 | 0.399 | 0.573 | 1.67 | 3.07 | 0.505 | 4.08 | 0.101 | 2.28 | 2.14 | 2.79 | 1.22 | 0.317 | 3.68 | 2.63 | 0.000698 | 1.44 |
